# Compound activity as filed in PubChem BioAssay.
# GRP78 ERSR act – qHTS for Inducers of the Endoplasmic Reticulum Stress Response (ERSR) in Human Glioma: qHTS; U87-MG GRP78 promoter luciferase reporter, 16 h; Potency, µM, without a hit: at the top dose activation, hits mostly activators; actives 0.02% (n = 420,000); AID 602332, 2012; note: series mostly up to about 76 µM; % of control where 0% means no effect; nearly all actives have a fitted effect of over 35% in size
#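 Stably transfected U87-MG human glioma cells carrying a GRP78-based luminescent sensor were seeded at 1000 cells/well, pin-dosed with compounds and incubated 16 h. Luciferase reagent was then added, and end-point luminescence was read after 10 min at room temperature.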
# Apoferritin bind – qHTS Assay for Identification of Novel General Anesthetics; Ferritin light chain (Equus caballus), P02791; apoferritin/1-aminoanthracene competitive binding, fluorescence; Potency, µM (series often up to 77.5 µM), for inactives: top-dose activity change, negative = displacement, most hits filed as inhibitors; actives 0.074% (n = 350,000); AID 485281, 2010; note: % is set by controls: 0 for no effect and ±100 for the full control effect; nearly all actives have a fitted effect of over 20% in size
# Target sequence (P02791 2-175 limits assumed): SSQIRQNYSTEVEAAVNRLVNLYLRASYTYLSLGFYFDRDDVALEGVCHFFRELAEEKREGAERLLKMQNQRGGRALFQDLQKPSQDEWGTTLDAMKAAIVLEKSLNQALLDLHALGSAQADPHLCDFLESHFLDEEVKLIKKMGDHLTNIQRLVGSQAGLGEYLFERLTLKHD
#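 Concentration-response curves derived by four-parameter Hill fitting of normalized fluorescence, where compounds displaced 1-AMA from 10 uM horse apoferritin following a brief 10 min room-temperature incubation; propofol titration acted as positive control.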
# 12-LOX inh – Primary qHTS assay for inhibitors of human arachidonate 12S-lipoxygenase (ALOX12): Round 2; actives 1.1% (n = 580,000); purified 12hLO, xylenol orange hydroperoxide absorbance; AID 1671190, 2021; Polyunsaturated fatty acid lipoxygenase ALOX12 (Homo sapiens), P18054; Potency, µM (top dose mostly 108 µM), without a hit: at the top dose activity change, negative = inhibition, actives largely listed as inhibitors; note: % is set by controls: 0 for no effect and ±100 for the full control effect
#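 Purified human 12hLO at 150 nM in 25 mM Hepes, 0.01% Triton X-100, pH 7.0, preincubated 15 min at room temperature with compound. Reaction started with 40 uM arachidonic acid, 30 min at room temperature. Hydroperoxide measured by Fe-xylenol orange, 573/405 nm absorbance ratio.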
# Chronic BCR inh – qHTS Assay to Find Inhibitors of Chronic Active B-Cell Receptor Signaling; ABC-DLBCL IkBa-CBG/CBR reporter, luminescence ratio, 4 h; Potency, µM (titrated, usually from 46.1 µM), without a hit: at the highest dose activity change, negative = inhibition, actives largely listed as inhibitors; actives 0.05% (n = 340,000); AID 493014, 2011; active = well fitted inhibition curve with a large enough effect in the signal ratio, with a control signal flat, not every such curve was filed as active; inconclusive = small, poorly fitted or top-dose-only effect, or effect the other way, or a change in a side signal; the % refers to the signal ratio;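 note: plate controls were basal doxycycline-induced cells for no effect and cells given 10 µM MG132 for full effect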
#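 TMD8 ABC-DLBCL cells carrying doxycycline-inducible green luciferase fused to IkappaBalpha plus unfused red luciferase were exposed to compounds (up to 46 uM) for 4 hrs at 37C. Activity came from the overlap-corrected green/red luminescence ratio.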
# * hit, by the source's call; u = inconclusive; x = not tested or not shown; ! = repeats disagree; [ ] = dose if it differs, or a comment. The list is not random: actives were taken first. Their share in the collection is about 1.1%. Unless noted, calls come from the whole dose curve; as a rule, active = well fitted curve in the direction sought with a large enough effect; inconclusive = small, poorly fitted or top-dose-only effect, or another doubt; inactive = no such curve, though single readings can be large; an effect the other way counts as inactive or inconclusive. Potency is the fitted concentration of half-maximal effect.
SMILES,GRP78 ERSR act,Apoferritin bind,12-LOX inh,Chronic BCR inh
CN(C)c1ccc(C=c2c3ccccc3n3c2cc(-c2ccccc2)[n+]3C)cc1,-8%,x,40µM*,x
COc1cccc(CN2CCCN(S(=O)(=O)c3ccccc3)CCC(=O)NCC2)n1,x,x,35%,x
CCCC(=O)Nc1nn2c(CC(C)C)nnc2s1,x,x,25µM*,x
CCC(=O)Nc1ccc(-c2csc(NCCOC)n2)cc1,x,x,14µM*,x
O=C(C1CCCN(Cc2ccccc2Cl)C1)N1CCCCC1 (configuration not stated),-4%,-5%,u,0%
Cc1cnc(CNc2ncncc2-c2ccccc2C(F)(F)F)cn1,0%,-5%,22µM*,x
Cc1cc(=O)oc2cc(NC(=O)Cc3ccccc3Cl)ccc12,x,x,-14%,x
COc1ccc([C@H]2N[C@]3(CCCN(Cc4ccc(F)cc4)C3=O)[C@H]3C(=O)N(C)C(=O)[C@@H]23)cc1,-1%,x,u,x
COc1ccc(CNC(=S)N/N=C(/C)c2ccccc2)cc1,5%,-5%,u,-25%
COc1cc(/C=N/NC(=O)c2ccc(Cl)cc2)ccc1OCC(=O)N1CC(C)OC(C)C1 (configuration not stated),-1%,-3%,-4%,u
COc1ccccc1C(=O)Nc1ccc(N2CCN(C(=O)CC(C)C)CC2)cc1,x,x,33%,x
CCCCCCNCCN1CCOCC1,x,x,34%,x
CCCCNC(=O)c1nc2cc(C)c(C)cc2nc1-c1cccc(Br)c1,x,x,-1%,x
O=C(/C=C/c1ccco1)Nc1sc2c(c1C(=O)O)CCC2,7%,-20%,u,u
COc1ccccc1NC(=S)Nc1ccccn1,1%,-13%,40µM*,u
Cc1nc(SCC(=O)N(c2ccccc2)c2ccccc2)oc1C,x,x,9%,x
CC(C)(C)NC(=S)N/N=C\c1ccc(-c2ccc([N+](=O)[O-])cc2)o1,6%,-5%,45µM*,10%
Oc1ccccc1/C=N/NC(=S)NCCc1ccccc1,1%,-9%,0%,5%
CCN(Cc1ccc(Cl)s1)C(=O)Cn1nnc(-c2cccc(C(F)(F)F)c2)n1,x,x,44%,x
Nc1nc2c(s1)C(c1cccc(OCc3cccc(F)c3)c1)CC(=O)N2 (configuration not stated),x,x,3.5µM*,x
CC1C=CC(C)N1c1ncnc2c1CN(C1CCNC1)C(=O)CN2C (configuration not stated),x,x,7%[6.33 µM],x
O=c1c2ccccc2sn1-c1ccccc1,-15%,u,0.56µM*,u
COc1cc(C2CC(=O)N3CN(c4cccc(Cl)c4)CSC3=C2C#N)ccc1O (configuration not stated),x,x,18µM*,x
COc1cc(CN2CCC(C(=O)N3CCN(c4ccccc4F)CC3)CC2)cc(OC)c1O,1%,-8%,2.5µM*,-2%
CC(C)CNc1ccc2c(n1)C(C)(C(=O)NCCc1cnc[nH]1)CN(Cc1ccccc1)C2 (configuration not stated),x,x,132%,x
SMILES,GRP78 ERSR act,Apoferritin bind,12-LOX inh,Chronic BCR inh
O=C(CN1C(=O)COc2ccc(Cl)cc21)Nc1nccs1,-4%,x,11%,u
CCC(=O)N1CCN(c2nc3c(s2)CC(C(=O)Nc2ccc(OC)c(F)c2)CC3)CC1 (configuration not stated),x,x,25µM*,x
Cc1nn(CCc2n[nH]c(=S)n2C2CCCCC2)c(C)c1Br,-4%,-9%,22µM*,-19%
O=C1NC(=S)N/C1=C/c1cccc([N+](=O)[O-])c1,-3%,-1%,-3%,-1%
Cc1ccc([C@H]2N[C@]3(CCCN(Cc4ccc(F)cc4)C3=O)[C@H]3C(=O)N(Cc4ccccc4)C(=O)[C@@H]23)cc1,2%,x,14µM*,x
S=C(NNC(=S)Nc1ccc(Cl)cc1)NNc1ccccc1,3%,x,45µM*,x
COc1ccc(Cl)cc1NS(=O)(=O)c1ccc(N2C(=O)C(C)CS2(=O)=O)cc1 (configuration not stated),x,x,-44%,x
COc1cc(/C=N/NC(=O)c2ccc(F)cc2)ccc1OC(=O)c1ccco1,5%,-10%,19%,u
O=C(c1ccc(F)cc1Cl)N1CCC2(CC1)NC(=O)N(c1ccccc1Cl)N2,x,x,1.4µM*,x
Cc1ccc(C(=O)/C=C\N(C)C)cc1,x,x,56µM*,x
COc1ccc(NC(=O)c2cccnc2NCCc2ccccc2)cc1,0%,4%,45µM*,-4%
O=C1COc2ccc(-c3ccoc3)nc2CN1Cc1ccc(C(F)(F)F)cc1,x,x,40µM*,x
O=C(O)CCCn1c(=S)[nH]c2c(sc3ccc([N+](=O)[O-])cc32)c1=O,-3%,-9%,18µM*,u
O=C(NCCSC1CCCC1)c1ccncc1,x,x,-38%,x
N#CC1=C2SCN(c3ccc(F)cc3)CN2C(=O)CC1c1cccc(F)c1 (configuration not stated),2%,-8%,6.3µM*,-15%
CC(=O)NC1C(=O)N(CCN2CCOCC2)c2ccc(Br)cc21 (configuration not stated),0%,2%,32µM*,3%
COc1ccc(S(=O)(=O)n2oc(=O)cc2-c2ccccc2)cc1OC,2%,-17%,14µM*,u
COc1ccc(NC(=S)NCc2ccco2)cc1,-1%,-11%,0%,u
COc1cc(-c2cc(OC)c3c(C)oc(C)c3c(=O)c2)ccc1O,-4%,u,u,u
O=C(Oc1c(Cl)cc(Cl)c2cccnc12)c1cccc([N+](=O)[O-])c1,-3%,-7%,x,21µM*
N#Cc1ccc(N2C[C@@H]3OCC(=O)N(CC4CCCCC4)[C@@H]3C2)nc1,x,x,8%[176 µM],x
CN(Cc1cccc(F)c1)c1ccc(S(N)(=O)=O)cn1,x,x,-34%,x
O=C(O)CSc1c2c(nc3cc(C(=O)Nc4cccc(C(F)(F)F)c4)ccc13)CCC2,8%,-1%,45µM*,5%
CC(C)Oc1ccc(Cc2cnc(=S)[nH]c2N)cc1,-5%,-1%,35µM*,-3%
Cc1ccc(SCCNC(=S)Nc2cccc(Cl)c2C)cc1,x,x,32µM*,x
SMILES,GRP78 ERSR act,Apoferritin bind,12-LOX inh,Chronic BCR inh
O=[N+]([O-])/C=C/c1cn(Cc2ccc(F)cc2)c2ccccc12,-14%,u,3.5µM*,u
Cc1cccc(N/N=C(/c2ccccc2)c2ccc(F)cc2)c1C,x,x,5µM*,x
CCc1oc2cc(O)ccc2c(=O)c1-c1ccccc1OC,x,x,-30%,x
CCOc1ccccc1N1CSC2=C(C#N)C(c3c(OC)ccc4ccccc34)CC(=O)N2C1 (configuration not stated),-3%,-17%,3.2µM*,u
CC(C)c1nc2cc(NC(=O)c3ccc[nH]c3=O)ccc2o1,x,x,-2%,x
O=C(O)c1[nH]c2ccccc2c1C(c1ccccc1)c1c(C(=O)O)[nH]c2ccccc12,-2%,1%,6%,-5%
Cc1ccc(S(=O)(=O)NN=C2C(=O)C3CCC2C3Cl)cc1 (configuration not stated),-2%,x,10µM*,x
N#Cc1c(NC(=O)/C=C/c2ccco2)sc2c1CCCC2,1%,51%,35µM*,u
Cc1ccc(C(=O)NCC(=O)OCC(=O)c2ccc3c(c2)OCCO3)cc1C,2%,10µM*,0%[57.4 µM],-20%
CCCOc1ccc(C2NC(=S)NC(c3ccccc3)=C2C(=O)Nc2ccc(C)cc2)cc1OC (configuration not stated),-4%,-20%,32µM*,u
COc1ccc(-n2c(COc3ccc(Cl)cc3Cl)n[nH]c2=S)cc1,2%,x,u,x
